{
  "source": "patent US20150152398",
  "about": "“Endoribonuclease and Methods of Use Thereof” (The Regents of the University of California, published 2015)",
  "data": [
    {"molecular_target": "T1, TtCas6A H37A (Thermus thermophilus HB8, H37A)", "T1 chain": "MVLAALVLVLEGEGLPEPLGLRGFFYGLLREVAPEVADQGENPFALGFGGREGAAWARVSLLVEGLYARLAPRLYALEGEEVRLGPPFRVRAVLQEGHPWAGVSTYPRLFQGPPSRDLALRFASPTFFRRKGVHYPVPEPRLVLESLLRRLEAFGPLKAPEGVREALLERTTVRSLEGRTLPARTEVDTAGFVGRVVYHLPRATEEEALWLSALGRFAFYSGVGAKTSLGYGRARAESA", "test": "EMSA; Kd in FIG. 24D only", "settings": "chain copies: 2 inferred; label: 5'-32P (EMSA); hairpin; ssRNA", "text": "FIG. 22 illustrates that TtCas6A and TtCas6B both cleave repeats R1 and R3 and retain their cleaved products. (A) Sequences and predicted secondary structures of T. thermophilus CRISPR repeats. Sites of cleavage are indicated with blue arrows. TtCas6e (TTHB192) cleaves repeat R2, while TtCas6A (TTHA0078) and TtCas6B (TTHB231) both cleave repeats R1 and R3. (B) Cleavage product binding affinities of TtCas6A and TtCas6B enzymes. Maltose binding protein (MBP)-fused TtCas6A or TtCas6B were bound to in 5′-radiolabelled, vitro transcribed R1 and R3 RNAs. Bound and unbound fractions were resolved by electrophoresis on a native polyacrylamide gel and visualized by phosphorimaging. The data for these and all subsequent binding assays were fit with standard binding isotherms (solid line). Error bars on each data point denote standard error of the mean (SEM) from three independent experiments. (C) Experiments to confirm single turnover. RNA cleavage assays were carried out at indicated protein:RNA ratios. RNA cleavage was monitored using denaturing polyacrylamide gel electrophoresis. The data from these and all subsequent endoribonuclease activity assays were fit with single exponential curves to yield first-order rate constants. (Top to bottom: FIG. 22A, SEQ ID NOs: 1, 2, 55).\nTo test the importance of the stem sequence for substrate RNA recognition by TtCas6A, a series of EMSAs was performed using R1 repeat-derived RNAs that carried single base pair substitutions (C-G→A-U). All mutant RNAs contained the complete 5′ segment and additional two nucleotides downstream of the cleavage site. Compared to the wild-type RNA, substitution of any of the four C-G base pairs in the stem led to about five-fold decrease in affinity (FIG. 24C). This is consistent with the observation that the lower three C-G base pairs are specifically read out by Arg129. The binding defect observed upon mutation of the closing (uppermost) base pair could be due to loss of stability of the stem-loop structure, which is determined by the closing base-pair (Serra et al, 1993). To further investigate the protein determinants of RNA binding, we tested the TtCas6A mutants H37A and R129A and performed binding assays using substrates R1 and R3 (FIG. 24D).", "values": [
      {"sequence": "GUUGCAAGGGAUUGAGCCCCGUAAGGGGAUUGCGAC", "binding signal": "~70 fold lower affinity than WT"},
      {"sequence": "GUUGCAAACCUCGUUAGCCUCGUAGAGGAUUGAAAC", "binding signal": "~90 fold lower affinity than WT"}
    ]}
  ]
}
